A short description of test [1]: qHTS assay to identify small molecule agonists of the sonic hedgehog signaling (Shh) pathway (AID 1259368; calls by dose curve; further: series mostly up to about 92 µM; nearly all actives have a fitted effect of over 15% in size). Summed up: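 NIH/3T3-derived 3T3Gli1-Luc cells carrying a stably integrated Gli1 response element–firefly luciferase reporter were plated, left 4 hr at 37 C, then given compounds in DMSO for 24 hr. Luminescence was read 30 min after adding luciferase reagent.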
On the technique in general: Quantitative high-throughput screening tests each substance at several concentrations.

Test [2] is described as follows: qHTS assay to identify small molecule antagonists of the sonic hedgehog signaling (Shh) pathway (AID 1259369; calls by dose curve; further: nearly all actives have a fitted effect of over 45% in size; further: potency means the concentration at half of the fitted maximal effect). Summed up: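 NIH/3T3-derived 3T3Gli1-Luc cells with stably integrated Gli1-Luc reporter were preincubated 4hr at 37 C, then given compounds in DMSO plus Shh conditioned medium and incubated 24hr. Firefly luciferase luminescence read after 30min reagent at room temperature.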

In test [3] the target is Estrogen receptor beta (Homo sapiens) (UniProt Q92731). Kind of test: qHTS assay to identify small molecule agonists of the estrogen receptor beta (ER-beta) signaling pathway (AID 1259377; active means well fitted activation curve with a large enough effect in the signal ratio in the repeat runs, not every such curve was filed as active; the % refers to the signal ratio). Summed up:
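qHTS in ER-beta-UAS-bla HEK293T cells: 6 hr settling, then 16 hr compound at 37C, then LiveBLAzer substrate 2 h at RT before fluorescence reading.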

Test [4] has the same target. Kind of test: qHTS assay to identify small molecule antagonists of the estrogen receptor beta (ER-beta) signaling pathway (AID 1259378; active means well fitted inhibition curve with a large enough effect in the signal ratio in the repeat runs, not every such curve was filed as active; the % refers to the signal ratio; further: potency means the concentration at half of the fitted maximal effect). Summed up: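 ER-beta-UAS-bla HEK293T (GripTite) cells in 2% charcoal-stripped FBS medium were preincubated 6 hr at 37C, dosed with compound, then stimulated with 1 nM E2 (final) for 16 hr; beta-lactamase reporter read by B/G FRET fluorescence after 2 hr substrate loading.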

Test [5] can be described thus: qHTS assay to identify small molecule agonists of the androgen receptor (AR) signaling pathway in the presence of an antagonist - cell viability counter screen (AID 1259379). Further: series mostly up to about 92 µM; nearly all actives have a fitted effect of over 25% in size. Summed up: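 MDA-kb2 human breast carcinoma cells (stable MMTV-luciferase, AR/GR responsive) were seeded 3,000 cells/well, pre-incubated 5 hr at 37C without CO2, then given 3.0uM nilutamide and compounds at 15 concentrations for 16 hr. Viability was read by CellTiter-Fluor fluorescence.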

A short description of test [6]: qHTS assay to identify small molecule agonists of the estrogen receptor beta (ER-beta) signaling pathway - cell viability counter screen (AID 1259380). Further: nearly all actives have a fitted effect of over 30% in size. Further: potency means the concentration at half of the fitted maximal effect. Summed up: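 ER-beta-UAS-bla HEK293T cells in medium with 2% charcoal-stripped FBS were preincubated 6 hr at 37C, dosed with compound in DMSO for 16 hr, then after the bla read, CellTiter-Glo was added for 30 min at room temperature; luminescence recorded.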

The target in test [7] is Androgen receptor (Homo sapiens) (UniProt P10275). As to the kind of experiment: qHTS assay to identify small molecule agonists of the androgen receptor (AR) signaling pathway in the presence of an antagonist (AID 1259381; calls by dose curve; further: nearly all actives have a fitted effect of over 15% in size). Summed up: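 MDA-kb2 human breast carcinoma cells carrying an MMTV-luciferase reporter (AR- and GR-responsive) were treated with compounds at 15 concentrations plus 3.0uM final nilutamide for 16hr at 37C without CO2; luminescence was read after ONE-Glo addition.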
Androgen receptor (Homo sapiens), sequence (P10275 whole entry, looked up): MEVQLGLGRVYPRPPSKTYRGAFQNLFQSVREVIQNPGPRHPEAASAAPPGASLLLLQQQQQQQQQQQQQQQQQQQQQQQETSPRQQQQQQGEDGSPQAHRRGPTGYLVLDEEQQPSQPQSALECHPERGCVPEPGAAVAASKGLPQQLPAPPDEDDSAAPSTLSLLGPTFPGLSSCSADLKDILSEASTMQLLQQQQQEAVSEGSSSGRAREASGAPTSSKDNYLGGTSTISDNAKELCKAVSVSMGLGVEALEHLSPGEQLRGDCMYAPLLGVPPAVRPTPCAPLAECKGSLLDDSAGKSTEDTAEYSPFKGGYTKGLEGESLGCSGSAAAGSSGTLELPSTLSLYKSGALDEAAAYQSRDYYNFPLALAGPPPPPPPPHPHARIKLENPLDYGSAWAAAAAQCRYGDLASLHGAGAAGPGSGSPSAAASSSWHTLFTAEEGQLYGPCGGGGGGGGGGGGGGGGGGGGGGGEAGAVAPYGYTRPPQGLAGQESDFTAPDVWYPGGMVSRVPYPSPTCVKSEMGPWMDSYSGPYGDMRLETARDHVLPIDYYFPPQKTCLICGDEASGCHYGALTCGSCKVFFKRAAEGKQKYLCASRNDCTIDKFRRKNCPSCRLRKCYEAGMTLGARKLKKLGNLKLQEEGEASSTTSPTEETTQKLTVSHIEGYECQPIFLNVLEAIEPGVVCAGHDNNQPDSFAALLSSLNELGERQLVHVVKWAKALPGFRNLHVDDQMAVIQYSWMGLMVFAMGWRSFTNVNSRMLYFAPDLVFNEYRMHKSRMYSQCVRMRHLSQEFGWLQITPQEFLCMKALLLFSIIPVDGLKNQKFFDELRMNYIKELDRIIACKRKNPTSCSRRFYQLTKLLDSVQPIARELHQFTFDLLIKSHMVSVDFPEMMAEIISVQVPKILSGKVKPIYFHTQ

The nature of test [8]: qHTS assay to identify small molecule antagonists of the estrogen receptor beta (ER-beta) signaling pathway - cell viability counter screen (AID 1259382). Further: series mostly up to about 92 µM; nearly all actives have a fitted effect of over 55% in size. Summed up:
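ER-beta-UAS-bla HEK293T cells (2,000/well, 2% charcoal-stripped FBS) were pre-incubated 6 hr at 37C, then given compound plus 1nM final 17-beta-estradiol for 16 hr. Viability was read in the same wells by CellTiter-Glo luminescence after 30 min at room temperature.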

For test [9], the target named is Estrogen receptor (Homo sapiens) (UniProt P03372). As to the kind of experiment: qHTS assay to identify small molecule agonists of the estrogen receptor alpha (ER-alpha) signaling pathway in the presence of an antagonist (AID 1259383; calls by dose curve; further: top concentration of the series differs between compounds; nearly all actives have a fitted effect of over 15% in size). Summed up: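 VM7Luc4E2 cells (endogenous full-length ER-alpha, 4×ERE-luciferase) were precultured 5 days in phenol red-free medium with 10% charcoal-stripped FBS, given 10.0nM ICI-182,780 (final), then treated with compounds at 15 concentrations for 22hr at 37C; luminescence read with ONE-Glo.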
Estrogen receptor (Homo sapiens), sequence (P03372 whole entry, looked up): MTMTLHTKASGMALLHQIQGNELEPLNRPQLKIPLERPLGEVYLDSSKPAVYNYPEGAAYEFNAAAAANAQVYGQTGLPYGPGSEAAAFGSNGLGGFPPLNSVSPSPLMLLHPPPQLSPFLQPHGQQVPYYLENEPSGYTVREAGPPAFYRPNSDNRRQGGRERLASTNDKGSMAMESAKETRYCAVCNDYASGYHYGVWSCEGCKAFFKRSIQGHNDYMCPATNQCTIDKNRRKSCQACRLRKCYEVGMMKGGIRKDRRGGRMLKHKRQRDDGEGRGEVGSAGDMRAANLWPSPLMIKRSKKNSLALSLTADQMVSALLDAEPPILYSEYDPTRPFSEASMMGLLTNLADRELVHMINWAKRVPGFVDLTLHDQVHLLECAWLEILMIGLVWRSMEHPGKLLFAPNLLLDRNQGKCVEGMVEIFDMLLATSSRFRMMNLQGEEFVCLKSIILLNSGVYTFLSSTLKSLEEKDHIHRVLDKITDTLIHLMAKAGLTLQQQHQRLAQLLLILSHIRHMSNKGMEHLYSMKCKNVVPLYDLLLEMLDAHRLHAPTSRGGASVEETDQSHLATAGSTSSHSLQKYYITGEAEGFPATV

Test [10] can be described thus: qHTS assay to identify small molecule agonists or antagonists of the thyroid stimulating hormone receptor (TSHR) signaling pathway - wild type cell line counter screen (AID 1259384; calls by dose curve). Summed up:
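Wild-type HEK293 cells were plated 18 h at 37 C/5% CO2, pin-dosed with compound plus Ro20-1724 medium, held 30 min at room temperature, then given cAMP-d2 and anti-cAMP-cryptate; fluorescence was read after 1 h. Fifteen concentrations, triplicate.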

For test [11], the target named is Thyrotropin receptor (Homo sapiens) (UniProt P16473). Kind of test: qHTS assay to identify small molecule antagonists of the thyroid stimulating hormone receptor (TSHR) signaling pathway (AID 1259385; calls by dose curve; further: nearly all actives have a fitted effect of over 20% in size). Summed up:
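TSHR-HEK293 cells were plated and held 18 h at 37C/5% CO2, then given compound plus Ro20-1724 and stimulated with TSH at 1.5 ng/mL final. After 30 min at room temperature, cAMP was detected with cAMP-d2/anti-cAMP-cryptate (1 h) by fluorescence.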

A short description of test [12]: qHTS assay to identify small molecule agonists of the estrogen receptor alpha (ER-alpha) signaling pathway in the presence of an antagonist - cell viability counter screen (AID 1259386).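 Further: series mostly up to about 92 µM; cells exposed to compounds for 22 h at 37 °C before the viability read; nearly all actives have a fitted effect of over 30% in size.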 Summed up: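 VM7Luc4E2 cells (endogenous full-length ER-alpha, 4×ERE-luciferase) were held 5 days in phenol red-free medium with 10% charcoal-stripped FBS, plated, then given 10.0nM ICI-182,780 and compounds at 15 concentrations for 22hr at 37C; viability read by CellTiter-Fluor fluorescence.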

In test [13] the target is Progesterone receptor (Homo sapiens) (UniProt P06401). As to the kind of experiment: qHTS assay to identify small molecule agonists of the progesterone receptor (PR) signaling pathway (AID 1346784; calls by dose curve; further: nearly all actives have a fitted effect of over 30% in size). Summed up: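 Fluorescence from LiveBLAzer B/G FRET substrate cleavage (2 hr, RT) reported PR activation in PR-UAS-bla HEK 293T cells treated 16 hr at 37C/5% CO2 with compounds; medium contained 2% charcoal-stripped FBS.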
Progesterone receptor (Homo sapiens), sequence (P06401 whole entry, looked up): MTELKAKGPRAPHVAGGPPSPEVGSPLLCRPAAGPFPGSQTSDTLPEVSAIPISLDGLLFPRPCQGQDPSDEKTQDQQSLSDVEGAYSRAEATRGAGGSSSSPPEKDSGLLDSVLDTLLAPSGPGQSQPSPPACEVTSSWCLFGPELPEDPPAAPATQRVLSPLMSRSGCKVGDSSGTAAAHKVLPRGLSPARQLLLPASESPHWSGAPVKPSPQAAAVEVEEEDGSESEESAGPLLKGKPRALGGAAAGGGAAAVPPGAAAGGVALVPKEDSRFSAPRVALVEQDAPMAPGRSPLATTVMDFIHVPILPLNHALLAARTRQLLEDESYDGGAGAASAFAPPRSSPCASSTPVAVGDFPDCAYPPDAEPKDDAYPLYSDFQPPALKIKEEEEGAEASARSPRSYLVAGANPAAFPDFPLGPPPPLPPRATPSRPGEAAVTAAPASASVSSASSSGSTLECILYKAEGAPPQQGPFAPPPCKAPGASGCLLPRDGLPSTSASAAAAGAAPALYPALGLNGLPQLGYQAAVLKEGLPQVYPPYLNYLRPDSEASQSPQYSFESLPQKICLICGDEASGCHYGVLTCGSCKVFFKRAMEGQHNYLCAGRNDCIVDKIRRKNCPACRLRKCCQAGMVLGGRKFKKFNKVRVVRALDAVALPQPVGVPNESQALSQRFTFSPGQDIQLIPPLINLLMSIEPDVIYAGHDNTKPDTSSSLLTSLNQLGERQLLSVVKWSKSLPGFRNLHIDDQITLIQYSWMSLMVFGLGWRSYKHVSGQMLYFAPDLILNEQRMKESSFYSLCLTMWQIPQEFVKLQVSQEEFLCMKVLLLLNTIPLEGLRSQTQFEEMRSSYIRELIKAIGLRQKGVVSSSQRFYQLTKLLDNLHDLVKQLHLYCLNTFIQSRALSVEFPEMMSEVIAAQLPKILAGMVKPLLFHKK

Test [14] shares this target. Kind of test: qHTS assay to identify small molecule antagonists of the progesterone receptor (PR) signaling pathway (AID 1346795; active means well fitted inhibition curve with a large enough effect in the signal ratio in the repeat runs, not every such curve was filed as active; the % refers to the signal ratio; further: potency means the concentration at half of the fitted maximal effect). Summed up: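 Fluorescence intensity measured 2 hr after adding beta-lactamase FRET substrate to PR-UAS-bla HEK293T cells that had been co-treated 16 hr with compound and 1 nM R5020 (final concentration) in 2% charcoal-stripped FBS.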
Test [15] can be described thus: qHTS assay to identify small molecule antagonists of the progesterone receptor (PR) signaling pathway - cell viability counter screen (AID 1346798). Further: series mostly up to about 92 µM; nearly all actives have a fitted effect of over 50% in size. Summed up: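 CellTiter-Glo luminescence; PR-UAS-bla HEK293T, 3,000 cells/well; compound + R5020, 16 hr, 37C/5% CO2; 30 min RT before read.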
Test [16] is described as follows: qHTS assay to identify small molecule agonists of the progesterone receptor (PR) signaling pathway - cell viability counter screen (AID 1346799; calls by dose curve; further: nearly all actives have a fitted effect of over 45% in size). Summed up: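 In parallel with the beta-lactamase readout, cytotoxicity toward PR-UAS-bla HEK293T cells was measured by CellTiter-Glo luminescence following 16 hr compound incubation in 2% charcoal-stripped FBS medium.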

The nature of test [17]: qHTS assay to identify small molecule antagonists of the TGF-beta/Smad signaling pathway - cell viability counter screen (AID 1346824). Further: nearly all actives have a fitted effect of over 50% in size. Summed up: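 SBE-bla HEK 293T cells were plated overnight at 37 C, then given compounds in DMSO plus TGF-beta1 (added as 0.25 ng/mL solution) for 5 hr. After the bla read, CellTiter-Glo was added to the same wells and luminescence read after 30 min at room temperature.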

Test [18] is described as follows: qHTS assay to identify small molecule agonists of the TGF-beta/Smad signaling pathway - cell viability counter screen (AID 1346829). Further: top concentration of the series differs between compounds; nearly all actives have a fitted effect of over 45% in size. Summed up:
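HEK 293T SBE-bla line, 5 hr compound exposure at 37 C, multiplexed CellTiter-Glo viability read by luminescence.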

Test [19] in a line: qHTS assay to identify small molecule agonists of the TGF-beta/Smad signaling pathway (AID 1346859; active means well fitted activation curve with a large enough effect in the signal ratio in the repeat runs, not every such curve was filed as active; the % refers to the signal ratio; further: series mostly up to about 77 µM). Summed up:
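After overnight seeding, SBE-bla HEK 293T cells are dosed with compounds in DMSO and kept 5 hr at 37 C, 5% CO2. LiveBLAzer-type FRET substrate is then applied for 2 hr at room temperature.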

In test [20] the target is Thyrotropin-releasing hormone receptor (Homo sapiens) (UniProt P34981). Kind of test: qHTS assay to identify small molecule antagonists of the thyrotropin-releasing hormone receptor (TRHR) signaling pathway (AID 1346877; active means well fitted inhibition curve with a large enough effect in the repeat runs, not every such curve was filed as active; further: series mostly up to about 51 µM). Summed up:
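TRHR-expressing HEK293 cells were seeded, cultured 18 h at 37 °C, then loaded with calcium dye for 2 h. Compounds were pre-incubated 5 min at room temperature before 1 nM TRH (final) was added, and kinetic fluorescence was recorded for 3 min.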

SMILES strings stand for the structures. A number with no mark means an inactive call. Results filed as inconclusive are left out. Calls of active or inactive are those of the source. Unless noted, the call rests on the fitted dose curve; in most records, active means well fitted curve in the direction sought with a large enough effect in the repeat runs; inconclusive means weak or mixed curves; inactive means no such curve, though single readings can be large; an effect the other way counts as inactive or inconclusive.

Thyrotropin receptor (Homo sapiens), sequence (P16473 whole entry, looked up): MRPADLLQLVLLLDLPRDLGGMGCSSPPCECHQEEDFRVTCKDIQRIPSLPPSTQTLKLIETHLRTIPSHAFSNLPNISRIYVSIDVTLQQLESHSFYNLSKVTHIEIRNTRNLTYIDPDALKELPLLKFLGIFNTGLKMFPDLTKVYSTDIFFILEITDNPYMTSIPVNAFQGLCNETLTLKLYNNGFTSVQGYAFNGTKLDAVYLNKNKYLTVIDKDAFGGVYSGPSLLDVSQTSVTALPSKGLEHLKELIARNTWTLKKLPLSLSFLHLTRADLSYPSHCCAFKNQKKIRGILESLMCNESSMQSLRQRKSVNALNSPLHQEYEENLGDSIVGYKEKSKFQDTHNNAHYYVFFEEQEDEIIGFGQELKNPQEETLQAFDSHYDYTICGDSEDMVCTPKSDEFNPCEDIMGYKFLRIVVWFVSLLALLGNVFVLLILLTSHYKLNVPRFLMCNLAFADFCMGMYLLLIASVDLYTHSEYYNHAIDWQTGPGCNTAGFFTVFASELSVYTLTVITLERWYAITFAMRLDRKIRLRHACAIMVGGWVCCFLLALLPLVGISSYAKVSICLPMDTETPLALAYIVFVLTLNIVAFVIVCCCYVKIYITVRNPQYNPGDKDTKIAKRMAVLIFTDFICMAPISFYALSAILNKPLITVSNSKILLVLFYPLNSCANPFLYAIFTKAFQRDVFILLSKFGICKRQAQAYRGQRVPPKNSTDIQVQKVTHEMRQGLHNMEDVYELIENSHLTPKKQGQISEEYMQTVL
Estrogen receptor beta (Homo sapiens), sequence (Q92731 whole entry, looked up): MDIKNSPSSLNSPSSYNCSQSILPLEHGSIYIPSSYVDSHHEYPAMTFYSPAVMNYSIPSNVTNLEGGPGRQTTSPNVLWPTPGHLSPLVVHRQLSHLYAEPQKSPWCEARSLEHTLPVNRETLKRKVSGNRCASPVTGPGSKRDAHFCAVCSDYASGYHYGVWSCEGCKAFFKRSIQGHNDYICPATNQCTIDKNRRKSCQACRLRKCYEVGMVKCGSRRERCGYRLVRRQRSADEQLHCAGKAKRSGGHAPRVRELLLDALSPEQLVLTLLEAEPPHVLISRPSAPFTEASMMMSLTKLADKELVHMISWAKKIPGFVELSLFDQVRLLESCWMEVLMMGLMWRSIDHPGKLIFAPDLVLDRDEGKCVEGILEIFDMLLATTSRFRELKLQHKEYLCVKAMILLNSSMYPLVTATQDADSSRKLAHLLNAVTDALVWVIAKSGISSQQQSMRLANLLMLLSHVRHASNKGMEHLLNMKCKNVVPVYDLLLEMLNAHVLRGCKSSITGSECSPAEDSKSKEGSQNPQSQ
Thyrotropin-releasing hormone receptor (Homo sapiens), sequence (P34981 whole entry, looked up): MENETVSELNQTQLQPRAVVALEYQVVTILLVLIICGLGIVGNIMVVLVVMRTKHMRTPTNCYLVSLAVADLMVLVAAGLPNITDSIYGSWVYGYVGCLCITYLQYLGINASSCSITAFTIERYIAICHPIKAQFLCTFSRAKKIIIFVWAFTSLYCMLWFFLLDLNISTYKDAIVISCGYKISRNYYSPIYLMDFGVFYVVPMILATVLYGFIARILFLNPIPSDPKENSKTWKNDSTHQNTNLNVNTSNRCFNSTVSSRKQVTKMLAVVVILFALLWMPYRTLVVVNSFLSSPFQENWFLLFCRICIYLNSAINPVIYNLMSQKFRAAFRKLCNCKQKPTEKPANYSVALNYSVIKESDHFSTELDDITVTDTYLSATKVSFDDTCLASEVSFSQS

Regarding `Brc1ccccc1`, the Potency entry in test [1], in [2], in test [3], in [4], in [5] and in test [6] was “inactive” each time. In addition, the Potency result in test [7], in test [8], in test [9], in test [11], in [12] and in [13] was “inactive” each time. Further, the Potency result in [14], in test [15], in [16], in [17], in test [18] and in [20] was “inactive” each time. Besides, the call in test [10] and in test [19] was inactive.
With `O=C(O)CC(Cl)C(=O)O` (configuration not stated), the Potency entry in test [1], in [2], in test [3], in test [4], in test [5] and in test [6] was “inactive” each time. The Potency entry in test [8], in [11], in test [12], in test [13], in test [14] and in test [15] was “inactive” throughout. Besides, the Potency entry in test [16], in test [17], in test [18] and in test [20] was “inactive” each time. Further, the molecule was called inactive in test [10] and in [19].
As to `C=C(C#N)CCC#N`, the Potency entry in test [1], in [2], in test [3], in test [4], in test [5] and in [6] was “inactive” each time. Further, the Potency result in [8], in test [9], in test [11], in test [12], in [13] and in test [14] was “inactive” in each case. Also, the Potency result in [15], in [16], in [17], in test [18] and in [20] was “inactive” in each case. Further, the result in test [10] and in test [19] was inactive.
Turning to `CCCCC(O)(Cn1cncn1)c1ccc(Cl)cc1Cl` (configuration not stated), the Potency entry in test [1], in [3], in [5], in test [7], in [9] and in test [12] was “inactive” throughout. In addition, the Potency result in [17], in [18] and in [20] was “inactive” each time. The Potency in test [2] was 19.3 µM (active); in [4], 48.5 µM (active); in test [6] it was 68.5 µM (active); in test [14], 17.2 µM (active). Besides, the outcome in test [10] and in test [19] was inactive.
In the case of `Cc1cc(=O)[nH]o1`, the Potency result in test [1], in [2], in test [3], in test [4], in test [5] and in [6] was “inactive” each time. The Potency result in test [7], in [8], in test [9], in test [11], in test [12] and in [13] was “inactive” each time. Also, the Potency entry in [14], in [15], in test [16], in test [17], in test [18] and in test [20] was “inactive” in each case. Besides, the molecule was classed as inactive in test [10] and in [19].
Turning to `Clc1cccc(SC2CCNCC2)n1`, the Potency result in test [1], in test [3], in test [4], in test [5], in test [6] and in [8] was “inactive” each time. The Potency result in test [11], in test [12], in test [13], in [14], in [15] and in test [16] was “inactive” throughout. In addition, the Potency result in test [17] and in test [18] was “inactive” in each case. In addition, the Potency in test [2] was 26.6 µM (active). The call in test [10] and in test [19] was inactive.
Consider `[O-][Cl+]O`, for which the Potency entry in [1], in test [2], in [3], in test [4], in test [5] and in test [6] was “inactive” throughout. Besides, the Potency entry in [8], in [9], in test [12], in test [13], in [14] and in test [15] was “inactive” each time. Moreover, the Potency result in test [16], in [17], in test [18] and in [20] was “inactive” throughout. Also, the outcome in [19] was inactive.
Take `CCOP(=S)(Oc1ccc([N+](=O)[O-])cc1)c1ccccc1` (configuration not stated): the Potency result in test [1], in [2], in test [3], in test [4], in test [5] and in test [6] was “inactive” each time. Further, the Potency entry in test [8], in test [9], in test [12], in [13], in [15] and in test [17] was “inactive” each time. For the same molecule, the Potency result in [18] and in [20] was “inactive” throughout. Moreover, the Potency in test [14] is 2.17 µM (active). In test [19], the result was inactive.

(Values after PubChem BioAssay (Tox21).)
